The values below come from PubChem BioAssay.

Test [1] can be described thus: E. coli DRC41 culture turbidity changes, primary screen, E. coli filamentation inducer project, strain DRC41, OD650, 48 h (AID 1152).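 Note: E. coli MC1000 strain DRC41 lacking acrAB efflux pump and sulA.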 Particulars: E. coli DRC41 (acrAB sulA), higher = more signal, called active from +8 up or from −8 down.
Test [2] can be described thus: small-molecule binders of probe aLefty1, primary screen, biochemical, small-molecule microarray, 635/667 nm fluorescence (AID 1153).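 Note: score merges spot fluorescence with signal-to-noise ratio from the scanned slide images.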 Particulars: higher = more signal.
The nature of test [3]: PSAC antagonists in infected red cells, primary screen, cell-based, P. falciparum Indochina, OD700, 1 h (AID 1154). As to conditions: P. falciparum Indochina infected RBC osmotic lysis, higher = more signal, called active from +8 up or from −8 down.
Test [4] is described as follows: PSAC antagonists in infected red cells, primary screen, cell-based, P. falciparum Indochina, OD700, 2 h (AID 1155).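 Note: lysis reports solute entry through the parasite surface anion channel PSAC; channel blockers reduce lysis of infected cells.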 As to conditions: P. falciparum Indochina infected erythrocytes, osmotic lysis OD700; higher = more signal, called active from +8 up or from −8 down.
A short description of test [5]: osmotic lysis modulators in infected erythrocytes, primary screen, PSAC antagonist project, cell-based, P. falciparum Indochina, OD700, 3 h (AID 1156). As to conditions: higher = more signal, called active from +8 up or from −8 down.
Test [6] is described as follows: PSAC antagonists in infected red cells, primary screen, cell-based, P. falciparum Indochina, OD700, 18 h (AID 1157). Particulars: P. falciparum Indochina infected erythrocytes, osmotic lysis OD700, 18 h; higher = more signal, called active from +8 up or from −8 down.
A short description of test [7]: modulators of S6 phosphorylation in cells, primary screen, cell-based, A549, cytoblot, luminescence, serum-stimulated (AID 1158).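 Note: serum-stimulated A549 lung adenocarcinoma cells; signal is phosphorylated S6 detected by cytoblot immunostaining with HRP secondary.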 As to conditions: A549 phospho-S6 cytoblot, 5 h, higher = more signal.
Test [8] has as its target NADPH oxidase 2 (Homo sapiens) (UniProt P04839). The experiment in a line: NOX2-dependent H2O2 signal modulators, primary screen, NOX inhibitor project, cell-based, HEK293-NOX2, PMA-stimulated, Amplex Red fluorescence (AID 1159). Note: test concentration not given here. Particulars: 45 min, higher = more signal, called active from +8 up or from −8 down.
Test [9] concerns the target NADPH oxidase 4 (Homo sapiens) (UniProt Q9NPH5). In words: NOX4-dependent H2O2 signal modulators, primary screen, NOX inhibitor project, cell-based, HEK293-NOX4, tetracycline-induced, Amplex Red fluorescence (AID 1160). As to conditions: 45 min, higher = more signal, called active from +8 up or from −8 down.
The target of test [10] is NADPH oxidase 5 (Homo sapiens) (UniProt Q96PH1). The experiment in a line: NOX5-dependent H2O2 signal modulators, primary screen, NOX inhibitor project, cell-based, HEK293-NOX5, Amplex Red fluorescence (AID 1161). As to conditions: HEK293-NOX5, ionomycin, 45 min, higher = more signal.
NADPH oxidase 5 (Homo sapiens), sequence (Q96PH1 whole entry, looked up): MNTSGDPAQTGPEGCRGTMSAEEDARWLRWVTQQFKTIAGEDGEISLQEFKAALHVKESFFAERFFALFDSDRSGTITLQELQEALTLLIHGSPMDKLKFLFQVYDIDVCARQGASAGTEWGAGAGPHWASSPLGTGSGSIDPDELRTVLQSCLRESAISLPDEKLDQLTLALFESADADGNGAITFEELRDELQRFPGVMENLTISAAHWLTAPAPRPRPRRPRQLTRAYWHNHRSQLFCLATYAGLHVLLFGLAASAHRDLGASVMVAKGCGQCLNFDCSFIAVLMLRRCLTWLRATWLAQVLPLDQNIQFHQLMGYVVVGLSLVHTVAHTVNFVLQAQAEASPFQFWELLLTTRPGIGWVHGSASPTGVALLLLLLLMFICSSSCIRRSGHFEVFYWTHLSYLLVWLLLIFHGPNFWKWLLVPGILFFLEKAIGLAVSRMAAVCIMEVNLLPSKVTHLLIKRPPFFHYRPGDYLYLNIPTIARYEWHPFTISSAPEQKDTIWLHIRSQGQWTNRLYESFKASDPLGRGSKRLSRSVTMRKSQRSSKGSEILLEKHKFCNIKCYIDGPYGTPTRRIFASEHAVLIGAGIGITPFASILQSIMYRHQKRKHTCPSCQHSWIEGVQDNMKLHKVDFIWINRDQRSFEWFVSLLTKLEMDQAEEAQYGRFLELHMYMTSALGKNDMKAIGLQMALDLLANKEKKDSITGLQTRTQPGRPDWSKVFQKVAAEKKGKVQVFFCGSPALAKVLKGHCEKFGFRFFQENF

SMILES strings stand for the structures. Active and inactive are the calls of the source.

NADPH oxidase 2 (Homo sapiens), sequence (P04839 whole entry, looked up): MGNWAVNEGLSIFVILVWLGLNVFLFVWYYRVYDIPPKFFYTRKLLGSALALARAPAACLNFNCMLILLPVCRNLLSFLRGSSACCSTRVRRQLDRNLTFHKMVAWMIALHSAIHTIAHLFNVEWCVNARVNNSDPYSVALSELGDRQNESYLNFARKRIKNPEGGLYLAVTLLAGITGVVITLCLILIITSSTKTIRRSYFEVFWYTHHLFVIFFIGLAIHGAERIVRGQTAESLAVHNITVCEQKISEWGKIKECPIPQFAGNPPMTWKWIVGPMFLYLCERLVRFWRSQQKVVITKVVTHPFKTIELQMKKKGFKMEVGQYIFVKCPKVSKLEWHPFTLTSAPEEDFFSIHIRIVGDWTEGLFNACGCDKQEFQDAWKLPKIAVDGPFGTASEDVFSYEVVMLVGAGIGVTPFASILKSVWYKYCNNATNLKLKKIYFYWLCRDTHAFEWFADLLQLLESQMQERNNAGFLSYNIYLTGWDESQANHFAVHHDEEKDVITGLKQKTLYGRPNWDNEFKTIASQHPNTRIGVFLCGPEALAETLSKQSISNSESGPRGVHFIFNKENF
NADPH oxidase 4 (Homo sapiens), sequence (Q9NPH5 whole entry, looked up): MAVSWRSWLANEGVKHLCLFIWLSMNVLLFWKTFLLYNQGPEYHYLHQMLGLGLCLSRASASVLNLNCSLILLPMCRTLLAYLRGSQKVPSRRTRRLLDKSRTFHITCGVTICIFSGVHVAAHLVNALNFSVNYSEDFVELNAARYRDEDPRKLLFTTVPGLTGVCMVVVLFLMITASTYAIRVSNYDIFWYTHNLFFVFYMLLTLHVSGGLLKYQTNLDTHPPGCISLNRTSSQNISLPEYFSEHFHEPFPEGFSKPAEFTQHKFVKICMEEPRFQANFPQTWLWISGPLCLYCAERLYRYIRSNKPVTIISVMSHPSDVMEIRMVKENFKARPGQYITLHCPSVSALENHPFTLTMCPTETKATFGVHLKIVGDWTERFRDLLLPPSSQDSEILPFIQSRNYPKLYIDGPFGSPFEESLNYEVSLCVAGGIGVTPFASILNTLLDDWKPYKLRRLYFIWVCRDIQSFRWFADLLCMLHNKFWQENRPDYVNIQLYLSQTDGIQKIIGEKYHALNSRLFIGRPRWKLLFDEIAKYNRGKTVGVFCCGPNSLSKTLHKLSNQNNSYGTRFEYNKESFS

In the case of `C=CC[C@@]1(C(=O)NCCN2CCOCC2)N=C(c2ccc(OCCCO)cc2)O[C@@H]1c1ccccc1N=[N+]=[N-]`, the z-score is 0.301 (inactive) in [1]; 31.2 (active) in [3]; 31.8 (active) in test [4]; 2.48 (inactive) in [5]; 2.95 (inactive) in [6]; -0.291 in [7]. Moreover, the z-score in test [8] is -1.67 (inactive); in test [9], 0.0137 (inactive); in test [10] it was -1.73. The composite z-score in [2] is 0.144.
Consider `COC(=O)[C@@]1(Cc2ccccc2)N=C(c2ccc(OCCCO)cc2)O[C@H]1c1ccccc1`, for which the z-score in [1] is 0.792 (inactive); in test [3], 23.4 (active); in test [4], 12.2 (active); in test [5], 0.737 (inactive); in [6], 1.89 (inactive); in test [7] it was -0.182. Moreover, the figures for the z-score in [8], in test [9] and in [10] were -5.76 (inactive), -0.904 (inactive) and -3, respectively. The composite z-score in [2] came out at 0.236.
In the case of `O=C1C[C@@](C(=O)NCC(F)(F)F)(c2ccc([N+](=O)[O-])cc2)[C@@H](c2ccc(CO)cc2I)N1C1CCCCC1`, the z-score in test [1] was -0.629 (inactive); in test [3], 16.9 (active); in [4] it was 1.79 (inactive); in [5], 2.56 (inactive); in [6] it was 0.599 (inactive); in test [7], -0.417. Besides, the values for the z-score in [8], in test [9] and in test [10] were 0.979 (inactive), -0.0876 (inactive) and 0.612, respectively. Besides, the composite z-score in [2] is 0.165.
Turning to `CC(C)C[C@@H]1NC(=O)[C@@H]2C[C@H](C(=O)O)[C@H](c3cccc(OCCO)c3)N2C1=O`, the z-score is 0.649 (inactive) in test [1]; 3.95 (inactive) in test [3]; 0.373 (inactive) in [4]; -0.917 (inactive) in test [5]; 0.0571 (inactive) in [6]; -0.129 in test [7]. Moreover, the z-score in [8] was 1.34 (inactive); in [9], 0.663 (inactive); in [10] it was 2.01. Moreover, in [2], the composite z-score is -0.0966.
`CN(C)CCCCCCNC(=O)[C@H]1C[C@H]2C(=O)N[C@@H](CCCCN)C(=O)N2[C@H]1c1cccc(OCCO)c1`: the z-score in [1] was -0.497 (inactive); in test [3], 2.2 (inactive); in test [4], 0.192 (inactive); in [5], 0.32 (inactive); in test [6] it was 0.229 (inactive); in test [7] it was -0.268. Also, the z-score in [8] was 1.65 (inactive); in [9], 1.03 (inactive); in test [10] it was 1.24. The molecule further showed a composite z-score in [2] of 2.71.
Take `C=C(/C(=C/C[C@H](OC(C)=O)c1ccccc1OCCO)c1cnc2ccccc2c1)C(C)C`: the z-score in test [1] was -0.564 (inactive); in test [3], 9.77 (active); in test [4], 1.55 (inactive); in test [5], 1.29 (inactive); in [6], 0.724 (inactive); in test [7], 0.193. In addition, the z-score in [8] is -0.353 (inactive); in [9], -0.402 (inactive); in test [10], -1.08. Further, in [2], the composite z-score was -0.0654.
Take `O=C(NCCN1CCOCC1)C1N=C(c2ccc(OCCCO)cc2)N(c2ccccc2)O1` (stereo not given): the z-score in [1] is 0.759 (inactive); in test [3] it was 6.99 (inactive); in [4] it was 0.287 (inactive); in test [5] it was -0.625 (inactive); in test [6], 0.399 (inactive); in test [7] it was -0.441. Moreover, the figures for the z-score in test [8], in test [9] and in test [10] were 1.45 (inactive), -0.0142 (inactive) and -0.429, respectively. Also, the composite z-score in [2] turned out to be 0.0709.
On to `C=C(CCCC)/C(=C/C[C@@H](OC(C)=O)c1ccc(OCCO)cc1)c1cnc2ccccc2c1`, for which the z-score in test [1] was 1.04 (inactive); in test [3] it was 24 (active); in [4] it was 6.92 (inactive); in test [5], 2.09 (inactive); in [6], 1.34 (inactive); in [7] it was 0.684. The z-score in [8] was -1.98 (inactive); in test [9], -0.0832 (inactive); in [10], -2.21. Further, in test [2], the composite z-score came to 0.0038.
